Tested on: Vero E6 infected with SARS-CoV-2
Test: inhibition of SARS-CoV-2 cytopathic effect; higher = more antiviral protection, active = above 15
Details: 48 h

Measured: inhibition of SARS-CoV-2 cytopathic effect

O=C1C2CCN(CC2)C1(CO)CO
inactive: 1 nM -0.42% | 8.33 nM 1.99% | 100 nM 3.09% | 833.33 nM 2.96% | 10000 nM 5.06%

COC(=O)C1=C(C)NC(C)=C([N+](=O)[O-])[C@@H]1c1ccccc1C(F)(F)F (racemic)
inactive: 1 nM 2% | 8.33 nM -0.15% | 100 nM -1.34% | 833.33 nM 2.63% | 10000 nM 4.88%

CC1=C(C(=O)O)N2C(=O)[C@@H](NC(=O)[C@H](N)c3ccc(O)cc3)[C@H]2SC1 [cefadroxil]
inactive: 1 nM 1.06% | 8.33 nM 1.53% | 100 nM 1.01% | 833.33 nM -2.49% | 10000 nM -1.18%

O=C(NCCCN1CCOCC1)c1ccc(Cl)cc1 [eprobemide]
inactive: 1 nM 0.75% | 8.33 nM 1.72% | 100 nM 4.31% | 833.33 nM -1.08% | 10000 nM 0.69%

O=C1NC(c2cccc([N+](=O)[O-])c2)=CCN1c1ccccc1O [icilin]
inactive: 1 nM -1.18% | 8.33 nM 2.89% | 100 nM 1.15% | 833.33 nM 0.66% | 10000 nM 0.77%

O=C(CCCN1CCC(n2c(=O)[nH]c3ccccc32)CC1)c1ccc(F)cc1 [benperidol]
inactive: 1 nM 0.17% | 8.33 nM -0.44% | 100 nM -0.77% | 833.33 nM 2.15% | 10000 nM -4.28%

COC(=O)c1ccc2c(c1)nc(NC(=O)c1ccccc1)n2CCCc1ccccc1
inactive: 1 nM -0.52% | 8.33 nM -1.27% | 100 nM -1.28% | 833.33 nM -5.07% | 10000 nM -1.86%

CC(C)(N)Cc1ccccc1 [phentermine]
inactive: 1 nM 2.16% | 8.33 nM 1.33% | 100 nM 2.37% | 833.33 nM 3.73% | 10000 nM 1.23%

N#CCCCSC(=N)N [kevetrin]
inactive: 1 nM -0.54% | 8.33 nM -2.73% | 100 nM -3.7% | 833.33 nM -3.14% | 10000 nM -0.14%

CO/N=C1/C[C@@H](C(=O)NC[C@@H](O)c2ccccc2)N(C(=O)c2ccc(-c3ccccc3C)cc2)C1 [OT-R-antagonist-1]
inactive: 1 nM -0.95% | 8.33 nM 1.59% | 100 nM -0.48% | 833.33 nM 1.09% | 10000 nM -1.5%

CO/N=C(\C(=O)N[C@@H]1C(=O)N2C(C(=O)[O-])=C(C[n+]3ccn4ncccc43)CS[C@H]12)c1nsc(N)n1 [cefozopran]
inactive: 1 nM -1.88% | 8.33 nM 1.38% | 100 nM -0.43% | 833.33 nM -0.82% | 10000 nM -0.02%

C[C@]12CC[C@H](O)CC1=CC[C@@H]1[C@@H]2CC[C@]2(C)C(n3cnc4ccccc43)=CC[C@@H]12 [galeterone]
inactive: 1 nM -0.79% | 8.33 nM 0.99% | 100 nM 0.05% | 833.33 nM -5.02% | 10000 nM -6.94%

CCCCCCCCCCCCCC(=O)OC(C)C [isopropyl-myristate]
inactive: 1 nM 0.54% | 8.33 nM 0.41% | 100 nM 2.06% | 833.33 nM 1.1% | 10000 nM -0.15%

NC(=O)c1noc([C@H](CCCC2CCCCC2)CC(=O)NO)n1
inactive: 1 nM 1.44% | 8.33 nM -2.89% | 100 nM 0.07% | 833.33 nM -1.38% | 10000 nM -7.78%

O=C(c1ccc(OCCCc2c[nH]cn2)cc1)C1CC1 [ciproxifan]
inactive: 1 nM -1.13% | 8.33 nM -1.91% | 100 nM -1.12% | 833.33 nM 9.43% | 10000 nM 10.2%

O=C(/C=C/c1ccc(O)c(O)c1)c1ccc(O)cc1O [butein]
inactive: 1 nM -0.13% | 8.33 nM 0.3% | 100 nM 1.11% | 833.33 nM 2.97% | 10000 nM 12.1%

CCn1nc(C(=O)O)c(=O)c2cc3c(cc21)OCO3 [cinoxacin]
inactive: 1 nM 0.52% | 8.33 nM -0.24% | 100 nM 0.19% | 833.33 nM 0.12% | 10000 nM -1.09%

COc1ccc(Nc2ncnc3ccc(OC)cc23)cc1
inactive: 1 nM 4.07% | 8.33 nM 6.4% | 100 nM 6.26% | 833.33 nM 1.4% | 10000 nM -3.12%

Clc1cccc(SC2CCNCC2)n1 [anpirtoline]
inactive: 1 nM -4.7% | 8.33 nM -4.88% | 100 nM 1.08% | 833.33 nM 0.38% | 10000 nM -4.79%

Source: the supplement of paper PMC13380429
